# Results: PMC4081100, “A DNA-binding-site landscape and regulatory network analysis for NAC transcription factors in Arabidopsis thaliana”
# Columns and labels:
# Assay in all cases: universal protein binding microarray (PBM); transcription factors of Arabidopsis thaliana; high values mean tight binding
# [1] = target: T1, GST-ANAC092(1-176) (Arabidopsis thaliana, UniProt Q9FKA0 1-176); details: protein: recombinant; tags: GST; chain copies: 2; dsDNA, one strand shown
# T1 sequence: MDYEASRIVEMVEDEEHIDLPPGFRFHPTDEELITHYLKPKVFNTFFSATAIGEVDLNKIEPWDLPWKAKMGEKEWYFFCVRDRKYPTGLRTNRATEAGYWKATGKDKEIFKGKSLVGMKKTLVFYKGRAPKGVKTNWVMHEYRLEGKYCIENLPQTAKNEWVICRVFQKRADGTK
# Summary of the method: (§1)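 Each value is a normalised enrichment score (E-score) describing binding. The GST-tagged proteins, NAC-domain, full-length or DNA-binding-domain, were induced in cells (zinc-finger proteins with zinc acetate added) and purified on glutathione–Sepharose 4B. They were applied at 200 to 500 nM final, in duplicate, to double-stranded custom all-10-mer Agilent 4 × 180K arrays, and gapped and ungapped 8-mers were scored.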
# [2] = target: GST-NTL6(1-168) (Arabidopsis thaliana, UniProt Q9SCK6 1-168); details: protein: recombinant; tags: GST; chain copies: 2; dsDNA, one strand shown
# Sequence of GST-NTL6(1-168) (Q9SCK6 1-168): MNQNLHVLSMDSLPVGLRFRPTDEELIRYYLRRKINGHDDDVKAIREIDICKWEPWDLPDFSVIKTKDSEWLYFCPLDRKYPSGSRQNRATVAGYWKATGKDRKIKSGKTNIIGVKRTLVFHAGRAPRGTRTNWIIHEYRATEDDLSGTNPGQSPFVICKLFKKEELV
# Summary of the method: as §1
# [3] = target: T2, GST-ANAC019 NAC domain (Arabidopsis thaliana, UniProt Q9C932 14-162); details: protein: recombinant; tags: GST; chain copies: 2; dsDNA, one strand shown
# T2 sequence: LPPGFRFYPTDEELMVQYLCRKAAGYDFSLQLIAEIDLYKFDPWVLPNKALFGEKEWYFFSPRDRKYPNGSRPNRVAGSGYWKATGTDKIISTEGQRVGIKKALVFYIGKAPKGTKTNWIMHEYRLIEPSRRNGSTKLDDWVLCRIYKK
# Summary of the method: as §1
# [4] = target: T3, GST-ANAC055(1-171) (Arabidopsis thaliana, UniProt Q9LDY8 1-171); details: protein: recombinant; tags: GST; chain copies: 2; dsDNA, one strand shown
# T3 sequence: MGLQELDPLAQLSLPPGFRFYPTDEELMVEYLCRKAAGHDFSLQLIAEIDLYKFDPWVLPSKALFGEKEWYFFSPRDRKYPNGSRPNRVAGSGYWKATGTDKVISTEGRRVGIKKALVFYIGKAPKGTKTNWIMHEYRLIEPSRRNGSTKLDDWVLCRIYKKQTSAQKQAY
# Summary of the method: as §1
# [5] = target: T4, GST-ATAF1 NAC domain (Arabidopsis thaliana, UniProt Q39013 7-158); details: protein: recombinant; tags: GST; chain copies: 2; dsDNA, one strand shown
# T4 sequence: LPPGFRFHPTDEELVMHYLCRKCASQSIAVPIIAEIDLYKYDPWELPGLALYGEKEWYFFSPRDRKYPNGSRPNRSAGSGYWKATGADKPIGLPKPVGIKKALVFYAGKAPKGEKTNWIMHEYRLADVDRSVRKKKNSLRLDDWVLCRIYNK
# Summary of the method: as §1
# [6] = target: T5, GST-ANAC092(1-285) full length (Arabidopsis thaliana, UniProt Q9FKA0 1-285); details: protein: recombinant; tags: GST; chain copies: 2; dsDNA, one strand shown
# T5 sequence: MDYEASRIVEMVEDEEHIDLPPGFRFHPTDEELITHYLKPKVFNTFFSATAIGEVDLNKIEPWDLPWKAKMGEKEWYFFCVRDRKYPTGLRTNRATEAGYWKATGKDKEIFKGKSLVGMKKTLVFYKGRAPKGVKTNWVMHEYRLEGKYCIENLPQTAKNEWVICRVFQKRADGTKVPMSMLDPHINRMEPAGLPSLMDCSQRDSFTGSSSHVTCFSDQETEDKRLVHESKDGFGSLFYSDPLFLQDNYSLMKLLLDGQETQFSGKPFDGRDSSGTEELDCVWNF
# Summary of the method: as §1
# [7] = target: T6, GST-NAP(1-166) (Arabidopsis thaliana, UniProt O49255 1-166); details: protein: recombinant; tags: GST; chain copies: 2; dsDNA, one strand shown
# T6 sequence: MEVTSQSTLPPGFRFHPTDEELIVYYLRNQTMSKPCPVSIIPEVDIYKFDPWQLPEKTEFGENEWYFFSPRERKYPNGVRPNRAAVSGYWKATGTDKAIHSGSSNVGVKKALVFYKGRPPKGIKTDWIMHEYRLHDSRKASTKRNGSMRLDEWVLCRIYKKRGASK
# Summary of the method: as §1
# [8] = target: T7, GST-NST2(1-184) (Arabidopsis thaliana, UniProt Q9M274 1-184); details: protein: recombinant; tags: GST; chain copies: 2; dsDNA, one strand shown
# T7 sequence: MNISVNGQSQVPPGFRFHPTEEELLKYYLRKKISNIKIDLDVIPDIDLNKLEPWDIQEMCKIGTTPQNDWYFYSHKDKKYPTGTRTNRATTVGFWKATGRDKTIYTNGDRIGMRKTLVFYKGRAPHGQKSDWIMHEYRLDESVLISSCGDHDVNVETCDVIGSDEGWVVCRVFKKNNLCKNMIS
# Summary of the method: as §1
# [9] = target: T8, GST-NTL8 NAC domain (Arabidopsis thaliana, UniProt Q9XIN7 14-156); details: protein: recombinant; tags: GST; chain copies: 2; dsDNA, one strand shown
# T8 sequence: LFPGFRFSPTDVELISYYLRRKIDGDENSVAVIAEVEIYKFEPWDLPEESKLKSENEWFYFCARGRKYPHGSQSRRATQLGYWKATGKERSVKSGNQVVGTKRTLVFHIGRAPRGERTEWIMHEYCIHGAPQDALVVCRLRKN
# Summary of the method: as §1
# [10] = target: T9, GST-SND1(1-203) (Arabidopsis thaliana, UniProt Q9LPI7 1-203); details: protein: recombinant; tags: GST; chain copies: 2; dsDNA, one strand shown
# T9 sequence: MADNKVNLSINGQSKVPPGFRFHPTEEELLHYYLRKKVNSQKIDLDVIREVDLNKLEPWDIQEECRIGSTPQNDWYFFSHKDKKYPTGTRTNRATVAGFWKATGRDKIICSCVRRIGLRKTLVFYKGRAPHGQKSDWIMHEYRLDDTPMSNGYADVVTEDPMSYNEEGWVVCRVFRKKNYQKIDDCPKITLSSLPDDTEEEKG
# Summary of the method: as §1
# [11] = target: T10, GST-VND3 NAC domain (Arabidopsis thaliana, UniProt Q9FH59 12-162); details: protein: recombinant; tags: GST; chain copies: 2; dsDNA, one strand shown
# T10 sequence: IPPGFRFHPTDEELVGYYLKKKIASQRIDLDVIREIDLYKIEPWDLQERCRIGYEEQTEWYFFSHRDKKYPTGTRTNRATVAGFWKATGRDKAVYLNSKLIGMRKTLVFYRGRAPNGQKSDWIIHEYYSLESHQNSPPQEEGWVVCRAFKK
# Summary of the method: as §1
# [12] = target: T11, GST-VND7 NAC domain (Arabidopsis thaliana, UniProt Q9C8W9 9-158); details: protein: recombinant; tags: GST; chain copies: 2; dsDNA, one strand shown
# T11 sequence: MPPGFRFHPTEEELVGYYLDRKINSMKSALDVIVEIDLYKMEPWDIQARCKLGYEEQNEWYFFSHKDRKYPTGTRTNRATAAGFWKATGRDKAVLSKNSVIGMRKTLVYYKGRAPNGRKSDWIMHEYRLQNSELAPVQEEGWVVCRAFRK
# Summary of the method: as §1
# [13] = target: GST-WRKY1(266-371) (Arabidopsis thaliana, UniProt Q9SI37 266-371); details: protein: recombinant; tags: GST; dsDNA, one strand shown
# Sequence of GST-WRKY1(266-371) (Q9SI37 266-371): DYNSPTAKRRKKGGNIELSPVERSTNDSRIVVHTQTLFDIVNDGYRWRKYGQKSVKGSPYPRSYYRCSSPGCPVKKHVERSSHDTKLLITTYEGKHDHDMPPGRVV
# Summary of the method: as §1
Sequence,binding signal [1] [E-score],binding signal [2] [E-score],binding signal [3] [E-score],binding signal [4] [E-score],binding signal [5] [E-score],binding signal [6] [E-score],binding signal [7] [E-score],binding signal [8] [E-score],binding signal [9] [E-score],binding signal [10] [E-score],binding signal [11] [E-score],binding signal [12] [E-score],binding signal [13] [E-score]
TTACGGAA,0.266,0.151,0.455,0.402,0.404,0.354,0.413,0.199,0.128,0.405,0.442,0.391,0.126
AATGCGTG,0.434,0.147,0.324,0.227,0.271,0.44,0.227,0.243,,0.288,0.286,0.254,0.087
TAACGTAA,0.452,0.135,0.25,0.254,0.34,0.449,0.309,0.402,0.174,0.488,0.375,0.413,0.0682
ATTACGTA,0.459,0.201,0.474,0.438,0.404,0.449,0.47,0.331,0.134,0.44,0.468,0.458,0.0642
CTTACCCC,0.192,0.322,0.132,0.191,0.0855,0.179,0.096,0.175,0.405,0.198,0.101,0.149,0.0524
ATTACGTG,0.457,0.112,0.468,0.432,0.372,0.462,0.419,0.296,0.146,0.252,0.446,0.437,0.127
CTACGTTA,0.323,0.0691,0.152,0.144,0.228,0.382,0.135,0.335,,0.478,0.24,0.164,0.0835
GATACGTA,0.381,0.0687,0.428,0.415,0.341,0.385,0.458,0.253,,0.257,0.405,0.424,0.0663
AGACGCAA,0.453,0.0768,0.222,0.246,0.262,0.462,0.433,0.242,0.107,0.265,0.295,0.276,0.0554
ACGCAAGA,0.449,0.116,0.243,0.264,0.156,0.456,0.285,0.315,0.128,0.405,0.252,0.194,0.123
GTAAGTCA,0.109,0.283,0.134,0.228,0.238,0.268,0.0612,0.21,,0.234,0.19,0.232,0.429
AAATTGAC,0.173,0.156,0.134,0.213,0.228,0.139,0.136,0.194,0.0641,0.2,0.228,0.0875,0.45
